Assay outcomes as filed in PubChem.
Pf growth 96h: Primary qHTS for delayed death inhibitors of the malarial parasite plastid, 96 hour incubation; P. falciparum luciferase reporter growth, 96 h; Potency, µM (titrated, usually from 28.7 µM), for the others: top-dose activity change, negative = inhibition, actives largely listed as inhibitors; hit rate 6.9% among 320,000; also: potency is read from the fitted curve at half-maximal effect
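P. falciparum expressing integrated firefly luciferase, in erythrocytes at 2% hematocrit, 0.05% parasitemia, incubated with compounds 96 h at 37 C, 5% CO2. Growth inhibition read as loss of luminescence; two-generation exposure targets delayed-death apicoplast inhibitors.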
HCV inhibitor: qHTS Assay for Inhibitors of Hepatitis C Virus (HCV); hit rate 3.4% among 340,000; Potency, µM (highest dose often 41.8 µM), for the others: at the highest dose activity change, negative = inhibition, usual class: inhibitors; AID 651820, 2012; Huh7.5.1 HCVcc-Cre infection, luciferase reporter, 44 h; also: potency is read from the fitted curve at half-maximal effect
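Luciferase read-out (15 sec integration) after a 15 min room-temperature substrate step quantifies HCVcc-Cre infection. Cells, 1,000 per well, had compound added 4 h post-plating, then virus at ~0.5 moi, and were cultured 44 h.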
HCMV inh: qHTS Assay for inhibitors of the human cytomegalovirus (HCMV); HFF cells, HCMV-luciferase reporter, 72 h; hits give low values; AID 1259415, 2018; activity change, negative = inhibition, % at 57.5 µM; hit rate 4.5% among 410,000; in the data active = activity change below about -60%; inconclusive = no clear call, values can overlap the other calls; inactive = above about -39%
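Compounds were evaluated in HFFs infected with an HCMV luciferase reporter virus (MOI 1 PFU/cell). Luciferase in lysates collected 72 h post infection served as the replication measure.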
Pf growth 48h: Primary qHTS for delayed death inhibitors of the malarial parasite plastid, 48 hour incubation | P. falciparum luciferase growth in erythrocytes, 48 h | Potency, µM (series often up to 28.7 µM), without a hit: at the highest dose activity change, negative = inhibition, hits mostly inhibitors | hit rate 5.9% among 310,000 | AID 504832, 2011; also: potency is read from the fitted curve at half-maximal effect
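Cell-based growth assay: transgenic P. falciparum expressing firefly luciferase, cultured in red cells within RPMI 1640 containing 0.5% w/v Albumax, 24 mM bicarbonate and gentamycin. A drop in luciferase activity indicates inhibition.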
Active calls of the source: *. Sampled rows, rich in hits. Any-hit rate of the full collection: about 13%. Unless noted, calls follow the shape of the dose curve; as a rule, active = well fitted inhibition curve with a large enough effect; inconclusive = small, poorly fitted or top-dose-only effect, or another doubt; inactive = no such curve, though single readings can be large or run the other way. % is scaled to controls: 0 for no effect and ±100 for the full control effect.

Cc1cccc(COCC(CC(C)C)N2CCN(C(=O)c3ccc(C(C)(C)C)cc3)CCC2=O)c1 (configuration not stated) was read as Pf growth 96h inconclusive, HCV inhibitor inconclusive, HCMV inh 10 and Pf growth 48h 7.4µM*.
COc1ccc(-c2noc(C3CCCN(S(=O)(=O)c4cccc(Cl)c4C)C3)n2)cc1OC (configuration not stated) was read as Pf growth 96h inconclusive, HCV inhibitor inconclusive, HCMV inh -7 and Pf growth 48h 13µM*.
Screening CCOc1ccc(OCC)c(NC(=O)CC2Oc3ccc(C)cc3NC2=O)c1 (configuration not stated) returned Pf growth 96h 10µM*, HCV inhibitor inconclusive and HCMV inh 4.
For Cn1nnc(NC(=S)NC(=O)c2cccc3ccccc23)n1 the results were Pf growth 96h 13µM*, HCV inhibitor 6%, HCMV inh 16 and Pf growth 48h inconclusive.
CCOC(=O)C1(Cc2ccccc2C)CCCN(C(=O)c2ccccn2)C1 (configuration not stated) was read as Pf growth 96h inconclusive, HCV inhibitor -9%, HCMV inh 45 and Pf growth 48h -4%.
O=C(CN1CCN(C(C(=O)Nc2cc(C(F)(F)F)ccc2Cl)c2ccccc2)CC1)NC1CC1 (configuration not stated) was read as HCV inhibitor inconclusive and HCMV inh -22.
For CCc1nc2ccc(C(=O)NCCc3ccc(OC)c(OC)c3)cc2nc1CC the results were Pf growth 96h inconclusive, HCV inhibitor inconclusive, HCMV inh -21 and Pf growth 48h -11%.
COC(=O)c1ccc(NC(=O)CCc2c(C)nc3c(c2C)c(=O)n(C)c(=O)n3C)cc1 was read as HCMV inh -8.
Fc1ccc(OCCCCCn2ccnc2)cc1 was read as Pf growth 96h 4.1µM*, HCV inhibitor inconclusive, HCMV inh -26 and Pf growth 48h -24%.
`CCC(=O)N1c2ccccc2CC1C(=O)NCCc1ccccc1` (configuration not stated) gave HCMV inh -4.
`Clc1ccc(Cl)c2sc(N3CCOCC3)nc12` gave HCV inhibitor 13µM* and HCMV inh 8.
`O=C(Cc1cccs1)NC1CC(=O)N(c2ccccc2)C1` (configuration not stated) gave HCMV inh 16.
`CCn1c(=O)c2sccc2n2c(CCCC(=O)N3CCN(c4ccccn4)CC3)nnc12` gave Pf growth 96h inconclusive, HCV inhibitor 8%, HCMV inh 0 and Pf growth 48h 10µM*.
`Cc1nccn1CC(O)COc1ccccc1` (configuration not stated) gave Pf growth 96h inconclusive, HCV inhibitor -3%, HCMV inh -2 and Pf growth 48h 24%.
O=C(CN(c1cccc(Br)c1)S(=O)(=O)c1ccccc1)N1CCc2ccccc2C1 was read as HCMV inh -6.
Screening O=C(NC1CC1)c1ccc(Cl)c(S(=O)(=O)N2CCOCC2)c1 returned Pf growth 96h 0%, HCV inhibitor 10%, HCMV inh -30 and Pf growth 48h inconclusive.
`Cc1ccc(C#CC[N+](C)(C)CC#Cc2ccccc2)cc1` gave Pf growth 96h 5.9µM*, HCV inhibitor -14%, HCMV inh -1 and Pf growth 48h 2.3µM*.
For CC(C)C[C@@H](CN1CCCC1CN1C(=S)NC[C@@H]1Cc1ccc(O)cc1)N1C[C@H](Cc2ccccc2)N(CC2CCCCCC2)C1=S (some centres not stated) the results were HCV inhibitor inconclusive and HCMV inh -15.
For CCOc1cc(Cl)c(NC(C)=O)cc1OCC the results were Pf growth 96h 14%, HCV inhibitor inconclusive, HCMV inh -63* and Pf growth 48h -1%.
Screening CSc1ccc(C2CC(=O)Oc3c2c(=O)n(C)c2ccccc32)cc1 (configuration not stated) returned HCMV inh 5.
COC(=O)C1=C(C)N(Cc2ccccc2)C(=NCc2cc(OC)c(OC)c(OC)c2)N[C@H]1CCc1ccccc1 was read as Pf growth 96h inconclusive, HCV inhibitor inconclusive, HCMV inh 21 and Pf growth 48h 13µM*.
For Cc1cc(C)n(-c2nc3ccccc3c(=O)n2OCc2ccc(Cl)cc2)n1 the results were Pf growth 96h inconclusive, HCV inhibitor -10%, HCMV inh -10 and Pf growth 48h inconclusive.
`CCCCCCC[N+](CC)(CC)CCCCc1ccc(Cl)cc1` gave Pf growth 96h 0.47µM*, HCV inhibitor inconclusive, HCMV inh -101* and Pf growth 48h 0.47µM*.
COc1ccc(N2CCN(CCCn3c(=S)[nH]c4ccccc4c3=O)CC2)cc1 was read as Pf growth 96h inconclusive, HCV inhibitor inconclusive, HCMV inh -72* and Pf growth 48h inconclusive.
Screening CCCCOc1cccc(C(=O)N(Cc2cccs2)c2ccc(OC)cc2)c1 returned HCMV inh -60*.
Screening Cc1ccc(CNC(=O)c2ccc(-n3cnc4cccnc43)cc2)cc1 returned HCMV inh -14.
CCn1c(SCC(=O)Nc2nc(-c3ccc(C)cc3)cs2)nnc1-c1ccccc1 was read as HCV inhibitor 7.9µM* and HCMV inh -72*.
For COc1cc(C(=O)Nc2ccc(S(=O)(=O)N3CCc4ccccc43)cc2)cc(OC)c1OC the results were HCV inhibitor 14µM*, HCMV inh 10 and Pf growth 48h inconclusive.
N#Cc1ccc(-c2cccs2)nc1SCc1c(F)cccc1Cl was read as HCMV inh -17.
For NC(=O)CS(=O)C(c1ccccc1)c1ccccc1 (configuration not stated) the results were Pf growth 96h 6µM* and Pf growth 48h -8%.
COc1ccc(OC)c(/C=C/C(=O)Nc2ccc(C(=O)OCCC(C)C)cc2)c1 was read as HCMV inh -18.
Screening Nc1ccccc1C(=O)OCCc1ccccc1 returned Pf growth 96h 301%, HCV inhibitor -18%, HCMV inh 70 and Pf growth 48h 165%.
CC(C)CCCC(C)CCCC(C)CCCCC(C)CCCC(C)CCCC(C)C (configuration not stated) was read as Pf growth 96h -5% and Pf growth 48h 0%.
COc1ccccc1Nc1nnc(SCC(=O)N2CC(=O)Nc3ccccc32)s1 was read as Pf growth 96h 7.4µM*, HCV inhibitor 11%, HCMV inh 11 and Pf growth 48h inconclusive.
`C[C@]12CCC(=O)C=C1CC[C@H]1[C@@H]3CC[C@](O)(C(=O)CO)[C@@]3(C)C[C@H](O)[C@@]12F` gave Pf growth 96h inconclusive and Pf growth 48h -12%.
`CC1CCCN(c2c([N+](=O)[O-])cc(C(=O)O)cc2[N+](=O)[O-])C1` (configuration not stated) gave Pf growth 96h inconclusive, HCV inhibitor -2%, HCMV inh -101* and Pf growth 48h 34%.
Cc1ccc(NC(=O)c2ccc([N+](=O)[O-])o2)cc1S(=O)(=O)N1CCOCC1 was read as Pf growth 96h 9.3µM*, HCV inhibitor 10µM*, HCMV inh -95* and Pf growth 48h 9.3µM*.
